For nine compounds, growth results are on record in PubChem BioAssay (NCI).

Some test systems named below: RPMI-8226 leukemia; OVCAR-8 ovarian; OVCAR-5 ovarian; OVCAR-4 ovarian; SK-OV-3 ovarian; IGROV1 ovarian; OVCAR-3 ovarian; HS 578T breast; NCI/ADR-RES ovarian; T-47D breast; BT-549 breast; MDA-MB-435 melanoma; SW-620 colon; MCF7 breast; HCT-116 colon; KM12 colon; HCC-2998 colon.
Holding throughout (assay): NCI-60 one-dose screen, 48 h (100 = growth as untreated, 0 = no growth, -100 = all killed)
What all share (settings): 10 µM unless noted

Each structure is given as a SMILES string. Compounds without any hit were thinned out: in the full panel of roughly 83,000, 20% have a hit.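 Negative percent growth values reflect cell death: -40 means 40% of the cells present at the start died, and -100 means all died.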 A number with no mark means an inactive call. Active and inactive are the calls of the source. Rule for the calls: active = growth percent below 10; inactive = the rest.

Turning to `COC(=O)C[C@@H]1CC=CC(=O)/C1=C(O)/C=C/c1ccccc1`, the growth was 31.3% in the assay on RPMI-8226 leukemia; 10.6% in the assay on OVCAR-8 ovarian; -83.8% (active) in the assay with OVCAR-5 ovarian; -10.7% (active) in the assay with OVCAR-4 ovarian; 32.6% in the assay on SK-OV-3 ovarian; -72.9% (active) in the assay with IGROV1 ovarian. Moreover, the growth was -92.5% (active) in the assay on OVCAR-3 ovarian; 12.5% in the assay with HS 578T breast; 17.6% in the assay on NCI/ADR-RES ovarian; -6.15% (active) in the assay with T-47D breast; -36.3% (active) in the assay on BT-549 breast; -32.1% (active) in the assay on MDA-MB-435 melanoma. Moreover, the growth in the assay on SW-620 colon was -81.7% (active); in the assay with MCF7 breast it was -3.08% (active); in the assay with HCT-116 colon, -92.2% (active); with KM12 colon, -76.3% (active).

As for `NC(N)=N/N=C(/c1ccccc1)c1ccc(Cl)cc1`, the growth is 172% in the assay on RPMI-8226 leukemia; 103% with OVCAR-8 ovarian; 96% with OVCAR-5 ovarian; 95.2% in the assay on OVCAR-4 ovarian; 81.2% with SK-OV-3 ovarian; 18.7% in the assay with IGROV1 ovarian. Moreover, the growth in the assay with OVCAR-3 ovarian is 5.42% (active); in the assay with HS 578T breast, -22.5% (active); in the assay on NCI/ADR-RES ovarian, 82.6%; in the assay with T-47D breast it was 64.5%; in the assay with BT-549 breast it was 70.2%; with MDA-MB-435 melanoma, -54.4% (active). In addition, the growth was 47.6% in the assay on SW-620 colon, 11.3% with MCF7 breast, 24.9% in the assay on HCT-116 colon and 28.3% in the assay on KM12 colon.

With `O=C(Nc1ccccc1Cl)c1cnc2ccc(C3CCNCC3)cn12`, the growth is 108% with RPMI-8226 leukemia; 65.5% in the assay on OVCAR-8 ovarian; 30.8% with OVCAR-5 ovarian; 101% in the assay on OVCAR-4 ovarian; 40.3% in the assay on SK-OV-3 ovarian; -50.5% (active) with IGROV1 ovarian. Further, the growth is 62.2% in the assay with OVCAR-3 ovarian; 9.47% (active) with HS 578T breast; 90.5% in the assay on NCI/ADR-RES ovarian; 51.8% with T-47D breast; 97.8% in the assay with BT-549 breast; 86% in the assay with MDA-MB-435 melanoma. Besides, the growth was 96.6% with SW-620 colon, 83.6% in the assay on MCF7 breast, 58.2% with HCT-116 colon and 110% in the assay with KM12 colon.

Regarding `COc1ccc(C(=O)C(C)Br)cc1OC` (configuration not stated), the growth was 85.5% in the assay with RPMI-8226 leukemia; 88.3% in the assay with OVCAR-8 ovarian; 84.7% in the assay with OVCAR-5 ovarian; 84% in the assay on OVCAR-4 ovarian; 115% with SK-OV-3 ovarian; 76.5% in the assay on IGROV1 ovarian. The growth was 61.5% in the assay on OVCAR-3 ovarian; 95.2% in the assay with HS 578T breast; 96.1% in the assay with NCI/ADR-RES ovarian; 82.6% in the assay with T-47D breast; 94.3% in the assay with BT-549 breast; 87.4% in the assay with MDA-MB-435 melanoma. Moreover, the growth in the assay with SW-620 colon is 40.8%; in the assay with HCT-116 colon, 52.2%; in the assay with KM12 colon, 93.3%.

Consider `O=C(c1ccccc1)c1ccco1`, for which the growth was 101% in the assay on RPMI-8226 leukemia; 98.2% in the assay on OVCAR-8 ovarian; 114% in the assay with OVCAR-5 ovarian; 99.4% in the assay on OVCAR-4 ovarian; 104% in the assay with SK-OV-3 ovarian; 99.5% in the assay with IGROV1 ovarian. Further, the growth with OVCAR-3 ovarian is 108%; with HS 578T breast it was 118%; in the assay on NCI/ADR-RES ovarian, 95.7%; with T-47D breast, 97%; with BT-549 breast, 97.8%; with SW-620 colon, 110%. For the same compound, the growth in the assay with MCF7 breast was 93.2%; in the assay on HCT-116 colon it was 102%; in the assay with KM12 colon, 107%.

Take `CCCCc1nc(Cl)c(CO)n1Cc1ccc(-c2ccccc2-c2nn[nH]n2)cc1`: the growth with RPMI-8226 leukemia was 115%; with OVCAR-8 ovarian, 103%; with OVCAR-5 ovarian, 101%; with OVCAR-4 ovarian, 109%; in the assay with SK-OV-3 ovarian, 106%; in the assay with IGROV1 ovarian it was 104%. The growth in the assay on OVCAR-3 ovarian is 111%; in the assay on HS 578T breast it was 110%; in the assay on NCI/ADR-RES ovarian, 105%; with T-47D breast it was 110%; in the assay on BT-549 breast it was 106%; with MDA-MB-435 melanoma, 96.5%. Further, the growth in the assay on SW-620 colon was 103%; with HCT-116 colon, 102%; with HCC-2998 colon, 104%; in the assay on KM12 colon, 103%.

Take `O=C(/C=C/c1cccnc1)/C=C/c1cccnc1`: the growth in the assay with RPMI-8226 leukemia is -61.1% (active); in the assay on OVCAR-8 ovarian, -25.2% (active); with OVCAR-5 ovarian, -21.7% (active); in the assay on OVCAR-4 ovarian, 20.9%; in the assay on SK-OV-3 ovarian, 31%; with IGROV1 ovarian, -89.3% (active). Further, the growth is -40.9% (active) in the assay with OVCAR-3 ovarian; -16% (active) in the assay on HS 578T breast; 32.2% with NCI/ADR-RES ovarian; -2.05% (active) with T-47D breast; -28.9% (active) in the assay with MDA-MB-435 melanoma; -68.6% (active) in the assay with SW-620 colon. Further, the growth in the assay with MCF7 breast is -39.4% (active); with HCT-116 colon it was -92.7% (active); in the assay with HCC-2998 colon it was -70.6% (active); in the assay with KM12 colon, -85.1% (active).

For the compound `CC[C@H](C)C(=O)O[C@H]1C[C@@H](C)C=C2C=C[C@H](C)[C@H](CC[C@@H]3C[C@@H](O)CC(=O)O3)[C@H]21`, the growth was 71.8% in the assay with RPMI-8226 leukemia; 61.9% in the assay on OVCAR-8 ovarian; 87.2% in the assay with OVCAR-5 ovarian; 111% in the assay with OVCAR-4 ovarian; 83.7% in the assay with SK-OV-3 ovarian; 55.9% with IGROV1 ovarian. The growth is 102% in the assay on OVCAR-3 ovarian; 94% in the assay with HS 578T breast; 32.1% in the assay on NCI/ADR-RES ovarian; 96.7% in the assay with T-47D breast; 82.4% with BT-549 breast; 87.8% in the assay with MDA-MB-435 melanoma. The growth in the assay with SW-620 colon is 99.2%; with HCT-116 colon it was 51.7%; in the assay on HCC-2998 colon, 97.5%; with KM12 colon, 109%.

Regarding `O=C1NCC(Nc2ccc(Br)cc2Cl)C(=O)N1` (configuration not stated), the growth with RPMI-8226 leukemia was 110%; with OVCAR-8 ovarian, 130%; in the assay on OVCAR-5 ovarian it was 100%; in the assay with OVCAR-4 ovarian, 111%; in the assay with SK-OV-3 ovarian, 105%; in the assay with IGROV1 ovarian it was 108%. The growth in the assay with OVCAR-3 ovarian was 114%; in the assay on HS 578T breast it was 105%; with NCI/ADR-RES ovarian, 107%; in the assay on T-47D breast, 99.6%; in the assay with MDA-MB-435 melanoma it was 111%; with SW-620 colon it was 100%. The growth was 103% with MCF7 breast, 102% with HCT-116 colon, 116% with HCC-2998 colon and 108% in the assay with KM12 colon.
